S1P4 ag: human S1P4 receptor agonism | O95977 | S1P4-expressing cell line, agonist reporter assay | activation, % at 4.98 µM | 0.35% of 220,000 active | AID 1509; in the data active = activation above about 11%;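 note: 0% = DMSO vehicle and 100% = reference agonist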
SUMO HTRF inh: SUMOylation inhibition. P63279. HTRF SUMOylation assay, SAE1/SAE2 + UBC9, in vitro. inhibition, % at 35 µM. 0.36% of 290,000 active. AID 2006; in the data active = inhibition above about 50%, passing the limit was not always enough
DTT redox prof: compounds producing H2O2 with reducing agent – biochemical, NIH compound library profiling, artefact control for MLSCN library redox annotation, primary screen. DTT-dependent redox cycling H2O2, phenol red/HRP absorbance; 100% = 100 µM peroxide control, 0% = buffer. 0.03% of 200,000 active. activation, % at 10 µM;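 active = activation of at least 50% relative to the plate's high and low controls in the primary single-dose screen; inactive = activation below 50%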;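 note: compound incubated with DTT at 0.8 mM final as the reducing agent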
S1P3 antag-1: S1P3 (human) receptor antagonism; Q99500; CHO S1P3 NFAT-BLA reporter, FRET fluorescence, antagonist mode; inhibition, % at 4.98 µM; 0.27% of 170,000 active; AID 485;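 active = inhibition above the plate cutoff, the mean inhibition of test wells on that plate plus 3 SD, cut at about 28% in these data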;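 note: cells challenged with S1P at its EC80 of 0.8 µM; blue over green emission ratio from cleaved BLA substrate after 4 h stimulation; 0% = S1P-stimulated wells and 100% = unstimulated DMSO-only wells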
S1P4 antagonist: human S1P4 receptor antagonism; S1P4-expressing cells, antagonist mode, reporter read-out; AID 1510; 0.26% of 220,000 active; inhibition, % at 4.98 µM; in the data active = inhibition above about 29%;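 note: 0% = wells stimulated with agonist and 100% = vehicle wells without agonist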
p97 ATPase inh: inhibitors of human p97 ATPase; P55072; recombinant p97 ATPase, Kinase-Glo ATP luminescence, 3 h; inhibition, % at 8 µM; 0.42% of 220,000 active; in the data active = inhibition above about 15%;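 note: 0% = DMSO vehicle and 100% = wells lacking enzyme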
Target sequence (P55072 whole entry, looked up): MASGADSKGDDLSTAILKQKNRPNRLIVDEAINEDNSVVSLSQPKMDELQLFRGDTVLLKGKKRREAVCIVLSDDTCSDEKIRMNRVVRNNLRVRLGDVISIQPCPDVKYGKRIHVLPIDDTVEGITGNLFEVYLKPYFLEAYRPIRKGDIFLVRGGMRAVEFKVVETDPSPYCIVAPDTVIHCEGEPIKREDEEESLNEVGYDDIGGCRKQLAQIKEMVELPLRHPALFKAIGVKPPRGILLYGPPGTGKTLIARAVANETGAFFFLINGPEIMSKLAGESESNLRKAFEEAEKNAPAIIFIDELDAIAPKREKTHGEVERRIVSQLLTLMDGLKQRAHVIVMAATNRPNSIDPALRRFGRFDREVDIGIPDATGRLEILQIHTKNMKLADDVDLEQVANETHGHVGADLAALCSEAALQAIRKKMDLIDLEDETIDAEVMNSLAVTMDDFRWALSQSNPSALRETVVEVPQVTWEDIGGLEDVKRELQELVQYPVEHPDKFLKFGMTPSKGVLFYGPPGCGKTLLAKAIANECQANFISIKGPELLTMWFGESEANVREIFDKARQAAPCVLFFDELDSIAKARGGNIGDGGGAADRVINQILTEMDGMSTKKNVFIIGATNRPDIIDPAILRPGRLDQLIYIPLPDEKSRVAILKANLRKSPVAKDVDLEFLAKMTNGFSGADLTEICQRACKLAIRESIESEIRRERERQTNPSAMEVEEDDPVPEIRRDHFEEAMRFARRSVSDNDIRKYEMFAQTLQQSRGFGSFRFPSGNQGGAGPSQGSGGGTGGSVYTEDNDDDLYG
S1P3 antag-2: confirmation of human S1P3 receptor antagonists; AID 1429; inhibition, % at 4.98 µM; 30% of 240 active; CHO S1P3 NFAT-BLA reporter, FRET, antagonist mode; shares compounds with S1P3 antag-1;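 active = inhibition above the hit threshold that was computed for the earlier primary screen, cut at about 30% in these data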;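 note: 0% = S1P-stimulated wells and 100% = unstimulated DMSO-only wells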
p97 confirm: human p97 ATPase inhibition, confirmation; shares compounds with p97 ATPase inh; recombinant p97 ATPase, Kinase-Glo ATP luminescence; inhibition, % at 8 µM; 44% of 760 active;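 active = percent inhibition of p97 ATPase above a set limit, the primary screen's mean plus 3 SD, cut at about 15% in these data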;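 note: 0% = DMSO wells and 100% = wells lacking p97 protein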
S1P4 agonist cf: confirmation of human S1P4 receptor agonists; shares compounds with S1P4 ag; S1P4 agonist cell-based reporter assay; activation, % at 4.98 µM; 7% of 740 active; AID 1523; in the data active = activation above about 12%;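 note: 0% = vehicle and 100% = full reference agonist response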
S1P1 agonist: human S1P1 agonism as S1P4 agonist counter-screen | 4% of 740 active | S1P1 agonist cell-based assay, activation | activation, % at 4.98 µM | shares compounds with S1P4 ag; in the data active = activation above about 21%;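 note: 0% = vehicle wells and 100% = reference agonist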
S1P4 antag conf: human S1P4 antagonism, confirmation. shares compounds with S1P4 antagonist. S1P4-expressing cell line, antagonist mode, reporter read-out. inhibition, % at 4.98 µM. 71% of 520 active. AID 1524; in the data active = inhibition above about 30%
S1P1 antagonist: blocks human S1P1, counter-screen for S1P4 antagonists; shares compounds with S1P4 antagonist; cell-based S1P1 antagonist counterscreen, inhibition; inhibition, % at 4.98 µM; 37% of 520 active; AID 1564; in the data active = inhibition above about 40%;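 note: receptor stimulated with S1P near its EC80; 0% = agonist stimulated wells and 100% = vehicle only wells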
* = called active by the depositor; · = no result shown. This is a sample that favours compounds with a hit; in the whole collection about 1.1% have one here.

SMILES | S1P4 ag | SUMO HTRF inh | DTT redox prof | S1P3 antag-1 | S1P4 antagonist | p97 ATPase inh | S1P3 antag-2 | others
Cc1ccc(NC(=O)C2(c3ccc([N+](=O)[O-])cc3)CCCC2)cc1 | 2.7 | 0.9 | -0.1 | 48.1* | -1.8 | 2.2 | 50.3*
CCOC(=O)CN1CC23C=CC(O2)C(C(=O)Nc2ccc(C(C)=O)cc2)C3C1=O (configuration not stated) | 0.2 | 6.0 | -0.3 | -31.6 | -8.0 | 2.0 | ·
O=C(/C=C/c1cn(CC(O)CN2CCCCC2)c2ccccc12)c1cccs1 (configuration not stated) | 0.6 | 8.8 | -0.2 | 31.5* | 30.5* | 5.4 | 8.8 | S1P4 antag conf=52.5*;S1P1 antagonist=45.5*
C/C(Cn1nnc2ccccc21)=N\NC(=O)c1cccc(Br)c1 | -1.9 | 4.5 | 0.3 | 28.9* | -10.7 | 3.8 | -6.2
CCOC(=O)c1c(CSCc2ccccc2)oc2ccc(O)c(CN(C)C)c12 | 0.8 | 4.6 | · | 2.7 | 0.9 | 0.6 | ·
Cc1c(N)c(C(C)(C)C)cc(C(C)(C)C)c1[N+](=O)[O-] | 1.8 | -28.6 | -0.5 | -15.2 | -36.9 | -1.2 | ·
COCCNC(=O)Cc1ccc(Br)cc1 | -0.6 | -5.3 | -2.6 | -9.8 | 6.1 | 6.6 | ·
O=C(O)C1Nc2c(cccc2C(F)(F)F)C2C=CCC12 (configuration not stated) | · | 22.9 | · | · | · | · | ·
Fc1ccc(-c2n[nH]c(=S)c3ccccc23)cc1 | 0.9 | -15.8 | -0.3 | 65.0* | -0.3 | 0.5 | -14.4
CCCCCCCCn1ccc(=N)cc1 | 0.2 | 11.7 | · | 34.6* | 1.6 | -3.0 | -6.5
O=C(NC(Nc1nc2ccc([N+](=O)[O-])cc2s1)(C(F)(F)F)C(F)(F)F)c1ccccc1Cl | -1.2 | -23.3 | 0.8 | 69.5* | 43.4* | 10.7 | 53.1* | S1P4 antag conf=64.5*;S1P1 antagonist=-1.8
COC(=O)C1CCN(C(=O)COC(=O)c2oc3ccc(OC)cc3c2C)CC1 | · | 9.8 | · | · | · | · | ·
Cc1cc(C(=O)CSc2nc3ccccc3c(=O)n2C)c(C)n1CC1CCCO1 (configuration not stated) | 196.0* | -8.1 | 0.2 | 33.4* | -28.6 | 0.0 | 36.9* | S1P4 agonist cf=-1.8;S1P1 agonist=2.8
COc1ccc(NC(=O)CC23CC4CC(C2)CC(n2nnc(C)n2)(C4)C3)cc1 | -1.2 | -10.2 | -1.0 | -3.0 | 4.3 | -5.9 | ·
O=S1(=O)CCOCCCN1Cc1ccccc1 | · | 3.0 | · | · | · | · | ·
O=C(C1=C(O)C(=O)N(CC2CCCO2)C1c1cccc(Cl)c1)c1ccco1 (configuration not stated) | · | 1.3 | · | · | · | · | ·
CC(C)(C)c1nc2scc(-c3ccc(Br)cc3)c2c(=O)o1 | 1.4 | 3.4 | 0.2 | 28.5* | 3.3 | 6.6 | -7.0
C=CCN1C(=O)C(CC(=O)Nc2ccc(OCCC)cc2)N(CCCN2CCN(Cc3ccccc3)CC2)C1=S (configuration not stated) | -1.3 | -14.2 | -1.1 | 38.4* | -3.0 | -2.8 | -0.5
Cc1nc2ccc(NC(=O)c3cc(S(=O)(=O)N(C)c4ccccc4)ccc3Cl)cc2s1 | 4.1 | 1.7 | 0.8 | 30.5* | -6.8 | -0.2 | 10.4
O=C(NC1CCN(C(=O)c2cccs2)CC1)c1ccccc1 | 0.5 | 21.2 | · | -4.3 | 1.2 | 4.0 | ·
Cc1cc(C(=O)COC(=O)CCc2nc3ccccc3c(=O)[nH]2)c(C)n1CC1CCCO1 (configuration not stated) | 1.5 | 9.9 | · | -4.4 | -6.5 | 4.4 | ·
COc1ccc(-n2c(C)nc3sc4c(c3c2=O)CCC4)cc1 | -0.6 | 6.1 | -0.3 | 103.5* | 5.3 | 3.4 | -8.7
CCOCCCNC(=O)C(NC(=O)C1CCC(=O)N1)c1ccc(C)cc1 (configuration not stated) | 1.0 | 10.3 | 0.1 | · | -19.8 | -3.1 | ·
O=C(CCn1c(SCC(=O)NCc2ccco2)nc2ccccc2c1=O)NCCc1ccccc1 | 1.8 | 37.4 | -0.1 | · | -1.6 | 1.6 | ·
CCOc1ccc(C(=O)c2cc([N+](=O)[O-])ccc2N2CCOCC2)cc1 | -1.2 | -61.0 | -0.5 | 33.4* | 22.9 | 0.0 | 19.5
SMILES | S1P4 ag | SUMO HTRF inh | DTT redox prof | S1P3 antag-1 | S1P4 antagonist | p97 ATPase inh | S1P3 antag-2 | others
CCOc1nc(-c2ccc(Cl)cc2)nc2ccccc12 | 0.7 | -5.2 | 0.3 | 39.3* | -21.3 | 1.1 | -3.6
CCC(C)NC(=O)c1cc2c(=O)n(CC)c3ccccc3c2s1 (configuration not stated) | · | 3.1 | · | · | · | · | ·
COc1ccc2nc3cccc(OC)c3nc2c1 | 0.5 | 61.4 | -1.4 | -21.9 | -13.0 | 4.0 | ·
CCN(Cc1ccccc1)CC(O)COC(c1ccc(OC)cc1)c1ccc(OC)cc1 (configuration not stated) | · | -7.2 | · | · | · | · | ·
CCOC(=O)c1ccc(Oc2cn[nH]c2-c2ccc(O)cc2O)cc1 | 0.5 | -17.4 | · | 29.0* | 2.1 | 8.3 | -16.4
CN1CCN(/N=C/c2ccc(-c3ccc([N+](=O)[O-])cc3Cl)o2)CC1 | -0.5 | 2.4 | 1.8 | 54.1* | 12.5 | -0.2 | 19.8
O=C1c2cccc3c(N4CCCCC4)ccc(c23)C(=O)N1c1cccc(O)c1 | 1.3 | 28.2 | 0.3 | 51.1* | 18.6 | 4.3 | 45.0*
Cc1ccsc1C(=O)N(CC(C)C)c1c(N)n(Cc2ccccc2)c(=O)[nH]c1=O | · | 0.5 | · | · | · | · | ·
COc1ccc(Cc2noc(CN3CCCN(C4Cc5ccccc5C4)CC3)n2)cc1OC | 0.3 | 0.3 | -1.0 | 7.0 | -9.7 | 1.7 | ·
CCN1/C(=C/c2sc(-c3ccccc3C)c[n+]2C)Sc2ccccc21 | 1.4 | -1.3 | -0.5 | 35.5* | -9.4 | 0.4 | 38.3*
C/C(=N/O)c1cc(C(C)(C)C)c(O)c(C(C)(C)C)c1 | -5.3 | -6.2 | 0.2 | · | -8.9 | 0.5 | ·
COc1ccccc1-[n+]1c(C)cc(/C=C2\Sc3ccccc3N2C)cc1C | 1.0 | -10.7 | · | 56.9* | -7.4 | 5.2 | 39.3*
Cc1ccc(OCC(=O)Nc2ccc([N+](=O)[O-])cc2)cc1 | 1.1 | -3.5 | 0.0 | 14.4 | 2.5 | 1.8 | ·
c1ccc2c(c1)[nH]c1nc(SCCN3CCOCC3)nnc12 | -0.1 | 0.6 | 4.8 | -18.4 | 10.4 | 2.7 | ·

Screening data: PubChem, several laboratories
